Laboratory results reported in PubChem BioAssay (Tox21).
Inconclusive results are not listed. Activity calls are given as the source filed them. Calls follow the shape of the dose curve; as a rule, active = well fitted inhibition curve with a large enough effect in the signal ratio in the repeat runs (not every such curve was filed as active); inconclusive = weak or mixed curves, or effect the other way; inactive = no such curve, though single readings can be large or run the other way; the % refers to the signal ratio.

biological target: Estrogen receptor beta (Homo sapiens) (UniProt Q92731); test: qHTS assay to identify small molecule antagonists of the estrogen receptor beta (ER-beta) signaling pathway (AID 1259378); conditions: ER-beta-UAS-bla HEK293T, beta-lactamase FRET ratio, 16 h; series mostly up to 92.4 µM; activity, negative = inhibition: at the top concentration
Sequence (Q92731 whole entry, looked up): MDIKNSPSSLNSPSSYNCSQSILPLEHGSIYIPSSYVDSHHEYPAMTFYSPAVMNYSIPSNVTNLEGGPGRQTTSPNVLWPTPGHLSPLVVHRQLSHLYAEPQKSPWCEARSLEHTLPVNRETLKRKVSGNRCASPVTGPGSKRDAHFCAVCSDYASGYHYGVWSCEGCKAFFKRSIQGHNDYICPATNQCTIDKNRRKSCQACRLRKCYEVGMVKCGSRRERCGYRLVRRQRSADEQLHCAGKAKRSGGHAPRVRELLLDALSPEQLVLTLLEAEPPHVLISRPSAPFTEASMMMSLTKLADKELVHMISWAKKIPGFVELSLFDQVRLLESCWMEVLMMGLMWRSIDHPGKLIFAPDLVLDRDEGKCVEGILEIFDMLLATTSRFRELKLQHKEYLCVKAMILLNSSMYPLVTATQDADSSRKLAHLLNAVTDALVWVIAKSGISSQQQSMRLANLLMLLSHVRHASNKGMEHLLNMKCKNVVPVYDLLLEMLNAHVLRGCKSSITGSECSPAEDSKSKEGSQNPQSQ
Excerpt: National Center for Advancing Translational Sciences [NCATS]
NIH Chemical Genomics Center [NCGC]
U.S. Environmental Protection Agency [EPA]
National Institutes of Environmental Health Sciences [NIEHS]
National Toxicology Program [NTP]
U.S. Food and Drug Administration [FDA]
Estrogen receptor (ER), a nuclear hormone receptor, plays an important role in development, metabolic homeostasis and reproduction. Two subtypes of ER, ER-alpha and ER-beta, have similar expression patterns with some uniqueness in both types. Endocrine disrupting chemicals (EDCs) and their interactions with steroid hormone receptors like ER causes disruption of normal endocrine function. To identify the compounds that inhibit ER signaling, an ER-beta-UAS-bla GripTite cell line (Life Technologies, Madison, WI, USA) containing a beta-lactamase reporter gene under the control of an UAS response element was used to screen Tox21 10K compound library.
Tox21 Assay Protocol Summary:
ER-beta-UAS-bla HEK293T cells were dispensed at 2,000 cells/4 uL of assay medium containing 2% charcoal stripped FBS per well into black wall/clear-bottom 1536-well plates using a Multidrop Combi (ThermoFisher Scientific, Waltham, MA) dispenser. After the assay plates were incubated at a 37C and 5% CO2 for 6 hr, 23 nL of compounds dissolved in DMSO, positive controls or DMSO only was transferred to the assay plate by a Pintool station (Kalypsys, San Diego, CA), followed by addition of 1 uL (1nM as final concentration) of 17-beta-estradiol (E2) in assay medium using a BioRAPTR FRD (Flying Reagent Dispenser, Aurora Discovery, San Diego, CA). The plates were incubated at 37C and 5% CO2 for 16 hr. Then 1 uL of LiveBLAzerTM B/G FRET substrate was added using a Flying Reagent Dispenser, the plates were incubated at room temperature for 2 hours, and fluorescence intensity was measured by an Envision plate reader (PerkinElmer, Shelton, CT).
% is scaled to controls: 0 for no effect and ±100 for the full control effect; potency is read from the fitted curve at half-maximal effect.

SMILES	activity, negative = inhibition	Potency
C=CC(=O)OCCN(CC)CC	0.551% (inactive)	–
COC(=O)[C@]1(C)CCC[C@@]2(C)[C@H]1CC=C1C=C(C(C)C)CC[C@@H]12	-3.54% (inactive)	–
CCOB(OCC)OCC	10.8% (inactive)	–
C=C/C=C/C=C/CCCCC	-14.6% [at 19 µM] (inactive)	–
O=C1OC(=O)c2cccc3cccc1c23	8.37% (inactive)	–
CC(=O)C=O	-7.71% (inactive)	–
CCc1c(C(=O)O)c(=O)cnn1-c1ccc(Cl)cc1	9.42% (inactive)	–
CCOC(/C=C(\C)CCC=C(C)C)OCC	-28% (inactive)	–
CCN(CC)CCOC(=O)C1(C2CCCCC2)CCCCC1	0.765% [at 42.5 µM] (inactive)	–
CCc1c(Br)c(Br)c(Br)c(Br)c1Br	1.33% (inactive)	–
CC1=CCC(=O)O1	-16.2% (inactive)	–
Cc1cn[nH]c1	22% [at 42.5 µM] (inactive)	–
Cc1ccc(-n2[nH]c(C)c(N=Nc3cccc(-c4cccc(C(=O)O)c4)c3O)c2=O)cc1C	–	8.41 µM (active)
CC1(C)C(=O)N(CO)C(=O)N1CO	3.78% (inactive)	–
O=S(=O)(O)c1cc(S(=O)(=O)O)c2ccc3c(S(=O)(=O)O)cc(S(=O)(=O)O)c4ccc1c2c43	-6.24% [at 19 µM] (inactive)	–
Oc1ccc(-c2ccccc2)c(Cl)c1	–	21.7 µM (active)
CC1=C(/C=C/C(C)=C/C=C/C(C)=C\C=O)C(C)(C)CCC1	–	32.5 µM (active)
Cc1c(C)n(Cc2ccccc2)c2ccc(C(=O)OCCN(C)C)cc12	–	23.7 µM (active)
CC(C)c1ccc(O)c(C(C)C)c1	-7.71% (inactive)	–
CC(C)(C)c1n[nH]c(=O)n(N)c1=O	-16.8% (inactive)	–

SMILES	activity, negative = inhibition	Potency
CC(C)=CCCC(C)CCOC(=O)C(C)C (stereo not given)	-2.53% (inactive)	–
N[C@@H](CSSC[C@H](N)C(=O)O)C(=O)O	28.3% [at 0.349 µM] (inactive)	–
CN(C)c1ccc(N=Nc2ccccc2C(=O)O)cc1	–	15.4 µM (active)
CC(C)(C)c1cc(/C=C2\SC(=N)NC2=O)cc(C(C)(C)C)c1O	–	21.7 µM (active)
CCOCN(C(=O)CS(=O)(=O)O)c1c(C)cccc1CC	1.98% (inactive)	–
C=CC/C=C/C/C=C/C/C=C/C	-5.27% (inactive)	–
COC(=O)CC(C)CCC=C(C)C (stereo not given)	1.31% (inactive)	–
CCOC(=O)COc1ccc(C)cc1	12.4% (inactive)	–
C/C=C/C(=O)C1=C(C)CCCC1(C)C	-27.8% (inactive)	–
O=CC1CC1	1.78% (inactive)	–
Cc1ccc(O)cn1	23.2% (inactive)	–
CC(C)(c1cc(Br)c(OCCO)c(Br)c1)c1cc(Br)c(OCCO)c(Br)c1	–	4.75 µM (active)
Clc1cc(Cl)c(-c2c(Cl)c(Cl)cc(Cl)c2Cl)cc1Cl	23.7% [at 42.5 µM] (inactive)	–
O=S(=O)(O)CCCN1CCOCC1	-1.91% (inactive)	–
CS(C)(=O)=O	17.8% (inactive)	–
Cc1cc(Nc2ccc(O)cc2)ccc1N	-17.7% (inactive)	–
O=C1NCN(c2ccccc2)C12CCN(CCCC(c1ccc(F)cc1)c1ccc(F)cc1)CC2	–	18.8 µM (active)
CC(C)=CC1CC(C)CCO1 (stereo not given)	-0.265% (inactive)	–
C/C=C/CO	-10.7% (inactive)	–
CCCCNc1c(C(=O)OCC)c(C)nc2c1cnn2CC	7.86% [at 42.5 µM] (inactive)	–
